Compounds with a hit are over-represented: about 2.4% of the library has one in this group of screens.
D2 ag-1 – D2 dopamine receptor (human) agonism; P14416; HEK293 T-REx D2 cells, calcium flux agonist mode; activation, % at 2 µM; 340,000 compounds, 0.53% hits; AID 485358;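 active means activation over 3 SD above normal in the single-dose calcium agonist read, cut at about 30% in these data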
Target sequence (P14416 whole entry, looked up): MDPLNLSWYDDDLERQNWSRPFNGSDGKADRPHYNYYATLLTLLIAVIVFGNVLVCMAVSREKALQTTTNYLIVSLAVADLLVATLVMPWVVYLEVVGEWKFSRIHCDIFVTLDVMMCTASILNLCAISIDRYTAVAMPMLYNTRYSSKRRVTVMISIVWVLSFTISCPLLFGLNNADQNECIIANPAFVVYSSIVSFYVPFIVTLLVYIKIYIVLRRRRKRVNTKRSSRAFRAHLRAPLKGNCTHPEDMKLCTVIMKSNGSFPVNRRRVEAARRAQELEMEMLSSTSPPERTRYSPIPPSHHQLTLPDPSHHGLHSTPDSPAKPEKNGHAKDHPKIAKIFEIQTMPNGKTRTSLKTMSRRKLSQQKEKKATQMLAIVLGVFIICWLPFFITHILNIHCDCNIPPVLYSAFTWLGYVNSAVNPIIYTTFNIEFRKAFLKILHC
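Tetracycline-induced HEK293 T-REx cells with force-coupled D2 receptor, plated overnight at 30 C, loaded with no-wash calcium dye. After a 10 s baseline, compound was pin-added and calcium flux read kinetically for 180 s; calcium rises flagged agonists.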
D2 ag-2 – activates the human D2 dopamine receptor; AID 624465; 360,000 compounds, 0.084% hits; P14416; activation, % (test concentration not listed); DiscoveRx PathHunter D2 beta-arrestin, luminescence, 90 min; 100% = 57 uM dopamine signal; in the data active means activation above about 40%; inconclusive means between about 15% and that limit
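Agonist mode: compounds alone added to overnight-plated D2 PathHunter cells for 90 min at 37 C, with 57 uM final dopamine (EC100) defining full response. Beta-arrestin recruitment detected by chemiluminescent reagent, read after 1 h at ambient temperature.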
D2 antag – D2 dopamine receptor (human) antagonism; P14416; HEK293 TREx D2 cells, calcium flux, dopamine EC80; inhibition, % at 10 µM; 340,000 compounds, 2% hits; in the data active means inhibition above about 30%; inactive means below that, where a call was filed
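Calcium flux kinetic readout in an inducible HEK293 TREx D2 line plated overnight at 30 C. After 180 s compound exposure, an EC80 dopamine challenge follows with another 180 s kinetic read to detect antagonism.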
D2 PAM-1 – positive allosteric modulators of human D2 dopamine receptor | DiscoveRx D2 beta-arrestin cells, luminescence, 90 min; 100% = 57 uM dopamine signal | 360,000 compounds, 0.23% hits | P14416 | potentiation, % (test concentration not listed); in the data active means potentiation above about 50%; inconclusive means mostly about 30% to 49%
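PathHunter beta-arrestin assay in DiscoveRx D2 cells. Compounds were added with an EC20 of dopamine (50 nM final) for 90 min at 37 deg C. Luminescence was read 1 h after detection reagent, with 57 uM dopamine as the EC100 control.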
D2 PAM-2 – D2 dopamine receptor (human) potentiation. P14416. HEK293 T-REx D2, calcium flux, EC20 dopamine potentiation. potentiation, % at 10 µM. 340,000 compounds, 0.34% hits. AID 485347;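 active means potentiation over 3 SD above the plate norm, cut at about 30% in these data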
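Potentiation of an EC20 dopamine calcium response measured kinetically over 180 s, after a preceding 180 s compound-only read flagging agonists. Cells: inducible Hek293 Trex D2 line, 4000/well, cultured overnight at 30 C before dye loading.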
Of the large screens only hits and unclear results are named; the others gave an inactive call.

CCOc1cc(CN2CCN(c3cccc(C(F)(F)F)c3)CC2)ccc1OC	none
CCOC(=O)C1(CCOc2ccccc2)CCN(Cc2cccc(-n3cccn3)c2)CC1	none
COc1cc(OC)c(NC(=O)CCS(=O)(=O)c2ccc3c(c2)oc(=O)n3C)cc1Cl	none (no result: D2 ag-2, D2 antag, D2 PAM-1)
Cc1ccccc1OCC(O)CN1CCN(CC(O)COc2ccccc2C)CC1 (configuration not stated)	D2 antag 62
COc1ccccc1OCCC(=O)OCC(=O)Nc1ccc(Br)cc1	D2 antag 91
C#CCn1c(=NC(=O)c2ccc(S(=O)(=O)N3CCCc4ccccc43)cc2)sc2cc(S(N)(=O)=O)ccc21	D2 antag 47.5
Clc1ccccc1CNc1ncnc2c1c(-c1ccccc1)cn2-c1ccccc1	none (no result: D2 ag-2, D2 antag, D2 PAM-1)
CCN(C1CCCCC1)S(=O)(=O)c1ccc(S(=O)(=O)N2CCN(CCC#N)CC2)cc1	D2 antag 38
CC(=O)Nc1cccc(NC(=O)C2CC(=O)N(C3CCCCC3)C2)c1 (configuration not stated)	none
COc1cccc(Cn2cnc3c2c(=O)n(C)c(=O)n3C)c1	none (no result: D2 ag-2, D2 antag, D2 PAM-1)
COc1ccc(S(=O)(=O)NC2CCCC2)cc1Br	D2 antag 31
CCOc1ccc(NC(=O)c2cc3sc(Cl)cc3n2CC)cc1	none (no result: D2 ag-2, D2 antag, D2 PAM-1)
CC1CCC(NC(=O)C2(C)Cc3ccccc3C(=O)N2Cc2ccccc2Cl)CC1 (configuration not stated)	none (no result: D2 ag-2, D2 antag, D2 PAM-1)
COc1cc(OC)c(C(=O)NC23CC4CC(CC(C4)C2)C3)cc1OC	D2 PAM-1 65.1
COc1ccc(NC(=O)c2cc3c(=O)n(Cc4cccnc4)ccc3nc2C)c(OC)c1	none (no result: D2 ag-2, D2 antag, D2 PAM-1)
CCOC(=O)N1CCN(C(=O)c2ccc(NS(=O)(=O)c3ccc(F)cc3)cc2)CC1	D2 PAM-1 inconclusive
COc1ccc(/C=C/C(=O)Nc2ccccc2C(F)(F)F)cc1	none
CN(C)CC/C=C1/c2ccccc2Sc2ccc(Cl)cc21	D2 antag 103
CCOC(=O)C1=C(CN2CCN(C(=O)c3ccco3)CC2)NC(=O)NC1c1ccc(C)cc1 (configuration not stated)	D2 antag 37
C=CCN(C(=O)c1csnn1)C(C(=O)NCc1ccc(F)cc1)c1ccccc1 (configuration not stated)	D2 antag 51.6
COc1ccc(CCNc2nc(SCc3ccccc3Cl)nc3ccccc23)cc1OC	none (no result: D2 ag-2, D2 antag, D2 PAM-1)
COc1ccc(N(C(=O)c2snc(C(N)=O)c2N)C(C(=O)NCc2ccccc2)c2ccc(O)cc2)cc1 (configuration not stated)	none
O=C(C1COc2ccccc2O1)N1CCCC1 (configuration not stated)	none
OC(CN1CCN(c2ccccn2)CC1)Cn1c2ccccc2c2ccccc21 (configuration not stated)	none
Cc1ccc(C)c(NS(=O)(=O)c2ccc(OCC(=O)N3CCOCC3)cc2)c1	D2 antag 32.3
CCN(CC)CCCNC(=S)N1CCN(c2nc(-c3ccccc3)cs2)CC1	D2 antag 33
Cc1ccc(C)c(Cn2c3ccccc3c3cnn(CC(=O)NC(C)CCc4ccccc4)c(=O)c32)c1 (configuration not stated)	none (no result: D2 ag-2, D2 antag, D2 PAM-1)
COc1ccc(CCNC(=O)c2n[nH]c3ccccc23)cc1	D2 antag 42
Nc1nonc1C(=O)NCCNCc1c(OCc2ccccc2F)ccc2ccccc12	none
CC(=O)N1CCCc2cc(S(=O)(=O)N3CCC(C(=O)NCc4cccc(C)c4)CC3)ccc21	none (no result: D2 ag-2, D2 antag, D2 PAM-1)
CCOC(=O)C1CCCN(CC(=O)Nc2c(C(=O)OC)[nH]c3ccccc23)C1 (configuration not stated)	none (no result: D2 ag-1, D2 antag, D2 PAM-2)
Cc1cc(=O)oc2cc(NC(=O)C(C)Oc3ccc(F)cc3)ccc12 (configuration not stated)	D2 antag 35
COc1ccccc1N1CCN(S(=O)(=O)/C=C/c2ccccc2)CC1	D2 antag 54
CCc1ccc(OCC(=O)N/N=C(\C)c2ccc(O)cc2O)cc1	D2 antag 45
COc1cc(NS(=O)(=O)c2cc3[nH]c(=O)[nH]c3cc2C)cc(OC)c1OC	none (no result: D2 ag-1, D2 ag-2, D2 antag, D2 PAM-1)
Nc1nonc1-c1nc2ccccc2n1Cc1c(Cl)cccc1Cl	none (no result: D2 ag-2, D2 antag, D2 PAM-1)
CSc1oc(-c2ccccc2)nc1S(=O)(=O)c1ccc(C)cc1	D2 antag 34
CCN1CCN(c2nc(-c3ccccc3Cl)nc3ccccc23)CC1	D2 antag 38.5
CN(C)c1ccc(CNC(=O)Cn2c(=O)oc3cc(S(=O)(=O)N4CCCCCC4)ccc32)cc1	none (no result: D2 ag-1, D2 ag-2, D2 antag, D2 PAM-1)
O=C(NC1CCN(Cc2ccccc2)CC1)c1ccccc1OCc1ccccc1	D2 antag 86
CCN(CC)C(=O)CSc1nc2nc(C)cc(C)c2c(=O)[nH]1	none
N#Cc1nc(COc2cccc(Cl)c2)oc1NCCc1ccccc1	none (no result: D2 ag-2, D2 antag, D2 PAM-1)
Nc1nc2ccc(C(=O)N3CCCCC3)cc2s1	D2 antag 51
COc1ccc(NC(=O)c2c3c(nc4ccccc24)CCC3)cc1S(=O)(=O)N1CCOCC1	D2 ag-1 33
CC1CCCCC1NC(=O)C1CCN(c2c3c(nc4ncnn24)CCC3)CC1 (configuration not stated)	D2 antag 34
O=C(c1ccc(Cn2c(=S)[nH]c3ccccc3c2=O)cc1)N1CCN(c2ccccn2)CC1	D2 antag 32.8
CC1CCN(CCCCOc2cccc(Br)c2)CC1	D2 antag 91.8
CCCCOc1ccc(C(=O)NCC2(N3CCN(C)CC3)CCCCC2)cc1	none (no result: D2 ag-1, D2 ag-2, D2 antag, D2 PAM-1)
COc1cccc(C(=O)NCCCNC(=O)c2cccnc2)c1	D2 antag 38.9
CN(C)S(=O)(=O)c1cccc(NC(=S)N2CCc3ccccc32)c1	none
CCN1CCCC1CNC(=O)c1ccc(Sc2ccc(F)cc2)c([N+](=O)[O-])c1 (configuration not stated)	D2 antag 35
CCC(=O)Nc1ccc2c(c1)nc(CCN1CCCCC1)n2C	none
COC(=O)CN1C(=O)CSc2ccc(S(=O)(=O)Nc3ccc(C)c(Cl)c3)cc21	none (no result: D2 ag-2, D2 antag, D2 PAM-1)
COc1ccc(CCNC(=O)COC(=O)CCC(=O)c2cccs2)cc1OC	none (no result: D2 ag-1, D2 antag, D2 PAM-2)
COc1ccccc1/C=N\Nc1cn[nH]c(=O)c1Cl	D2 antag 30
S=C(Nc1ccc(Cl)cc1)NC1CC2CCC(C1)N2Cc1ccccc1 (configuration not stated)	D2 antag 93
CC(C)(C)C1CCC(OCC(O)CN2CCCC2)CC1 (configuration not stated)	none
CCc1ccccc1-n1c(-c2ccncc2)n[nH]c1=S	D2 antag 70
CN(C)c1nc(Oc2ccc(=O)[nH]n2)nc(N2CCCCC2)n1	D2 antag 31.2
COc1ccccc1OCC(=O)N(Cc1ccco1)Cc1ccccc1F	none (no result: D2 ag-1, D2 ag-2, D2 antag, D2 PAM-1)
Cc1ccc2oc(-c3cc(NC(=O)c4ccc5c(c4)OCCO5)cc(C)c3O)nc2c1	none (no result: D2 ag-2, D2 antag, D2 PAM-1, D2 PAM-2)
CCCN1CCN(c2nc(-c3cccs3)nc3ccccc23)CC1	D2 antag 37
Cc1ccc(C(=O)Nc2cccc(C(F)(F)F)c2)cc1Nc1cnccn1	D2 antag 58.6
COc1ccccc1NC(=O)c1c(-c2ccc(C)cc2)nnc2ccccc12	none (no result: D2 ag-2, D2 antag, D2 PAM-1)
CCSc1nc2ccccc2n1CCC(=O)O	D2 antag 44.7
